Results taken from ChEMBL document CHEMBL1857833, “Screening and optimization of specific chemical series against human African Trypanosomiasis (HAT)”.
“And” between values parts separate entries of the source, which are not always exact repeats. Identical values can stand only once. The whole screen tested about 4,400 compounds, of which about 390 (8.9%) showed an effect of 50% or more. The full list was thinned out, with strong results kept by preference.

Each molecule was assayed on Trypanosoma brucei (assay: DNDI: Inhibition of Human African Trypanosomiasis, SBRI 427, in vitro at 2 ug.mL-1).
Type: functional

Compound	% inhibition
CC(C)CN/C(=N\O)c1ccnc(Oc2ccc(Cl)cc2)c1	25%
COc1ccc(CNCc2coc(-c3ccccc3Br)n2)c(OC)c1	-13%
Brc1ccc(-c2nc(CNCCCn3ccnc3)co2)cc1	56%
O/N=C(\NCc1ccncc1)c1ccnc(Oc2ccc(F)c(F)c2)c1	8%
COC(=O)C1CCN(/C(=N\O)c2cccnc2Oc2ccccc2SC)CC1	18%
CSc1ccc(Oc2ccc(/C(=N/O)NC3CC(C)CC(C)(C)C3)cn2)cc1 (configuration not stated)	-8%
CCOc1ccccc1-c1nc(CN2CCN(c3ccc(C)cc3C)CC2)co1	7%
COc1cccc(-c2nc(CN3CCOCC3)co2)c1	35%
COC(=O)C1CCN(Cc2coc(-c3cccc(F)c3)n2)CC1	6%
COCCN/C(=N\O)c1ccc(Oc2cc(C)cc(C(C)C)c2)nc1	17%
CCC(C)(C)N/C(=N\O)c1cccnc1Oc1ccc(-n2cncn2)cc1	45%
CCc1ccc(Oc2ncccc2/C(=N/O)NC(C)COC)cc1 (configuration not stated)	87%
CC1CC(N/C(=N\O)c2cccnc2Oc2c(F)c(F)cc(F)c2F)CC(C)(C)C1 (configuration not stated)	-10%
CC(C)c1cccc(Oc2ccc(/C(=N/O)NCc3ccncc3)cn2)c1	100%
COc1ccc(Oc2ncccc2/C(=N/O)NCc2cccnc2)cc1	-2%
CN(Cc1coc(-c2ccc(Br)cc2)n1)Cc1ccco1	29%
Cc1ccc(/C(=N/O)N2CCN(c3ccc(F)cc3)CC2)c(OCc2ccccc2F)n1	7%
COc1ccc(Oc2nc(C)ccc2/C(=N/O)N2CCCC2C)cc1 (configuration not stated)	-10%
CCN(CC)CCN(CC)Cc1coc(-c2ccc(OC)cc2)n1	14%
Cc1ccc(-c2nc(CNC(C)(C)CC(C)(C)C)co2)cc1	19%
CCc1ccc(Oc2ccc(/C(=N/O)N3CCSCC3)cn2)cc1	16%
Clc1ccc(-c2nc(CN3CCN(Cc4ccccc4)CC3)co2)c(Cl)c1	12%
CCN(CCC#N)Cc1coc(-c2ccc(C(F)(F)F)cc2)n1	-3%
C#CCNCc1coc(-c2ccc(OC)cc2)n1	-25%

Compound	% inhibition
CSc1ccc(Oc2nc(C)ccc2/C(=N/O)NCC(C)C)cc1C	-14%
O/N=C(\NCc1ccccc1F)c1cccnc1Oc1ccc(F)cc1	51%
COc1ccccc1Oc1ncccc1/C(=N/O)Nc1ccccc1	62%
Brc1ccc(-c2nc(CNCCN3CCOCC3)co2)cc1	-53%
O/N=C(\NCC1CCCO1)c1ccc(Oc2c(F)c(F)cc(F)c2F)nc1 (configuration not stated)	25%
CCCN(CC1CC1)/C(=N\O)c1ccc(C)nc1Oc1ccc(OC)cc1	30%
COc1ccc(Oc2ncccc2/C(=N/O)NCc2ccncc2)cc1	-2%
CCCCNCc1coc(-c2ccccc2)n1	20%
COc1cc(-c2nc(CNC(C)c3ccccc3)co2)cc(OC)c1OC (configuration not stated)	0%
CC(C)Oc1ccccc1Oc1ncccc1/C(=N/O)NC1CCCCC1	99%
Cc1ccc(/C(=N/O)NCC2CCCCC2)c(Oc2ccc(Cl)cc2)n1	-11%
CC1CCCC(NCc2coc(-c3cccc(F)c3)n2)C1C (configuration not stated)	10%
COc1ccc(Oc2nc(C)ccc2/C(=N/O)N2CCCc3ccccc32)cc1	11%
O/N=C(\NC1CCC1)c1ccc(Oc2ccc3ccccc3c2)nc1	96%
CC(C)(C)CNCc1coc(-c2ccc(C(C)(C)C)cc2)n1	99%
CCC(CC)N/C(=N\O)c1ccc(Oc2cccc3c2CCCC3)nc1	76%
Cc1cccc(Oc2ncccc2/C(=N/O)NCc2ccncc2)c1C	5%
COc1ccc(Oc2nc(C)ccc2/C(=N/O)NC2CCC2)cc1	-19%
CCCN(CC1CC1)/C(=N\O)c1ccc(C)nc1Oc1cccc(C)c1	-4%
CCC(CC)CNCc1coc(-c2cccc(F)c2)n1	18%
Cc1cccc(Oc2ncccc2/C(=N/O)N2CCC=N2)c1C	2%
Cc1cc(C)cc(CN/C(=N\O)c2ccc(Oc3cc(C)cc(C(C)C)c3)nc2)c1	19%
O/N=C(\NC1CCCCC1)c1ccc(Oc2cc(Cl)ccc2Cl)nc1	98%
Cc1ccc(/C(=N/O)NC2CCC2)c(Oc2ccc3oc4ccccc4c3c2)n1	101%

Compound	% inhibition
COc1ccc(Oc2cc(/C(=N/O)NCc3ccncc3)ccn2)cc1	9%
O/N=C(\NC1CCC1)c1cccnc1OCC1CCCCC1	99%
COCCN(Cc1coc(-c2ccccc2C)n1)C(C)C	-31%
CN(C)CC(C)(C)CNCc1coc(-c2ccc(C(C)(C)C)cc2)n1	9%
COc1ccc(Oc2nc(C)ccc2/C(=N/O)NCc2cc(F)ccc2F)cc1	15%
Cc1ccc(/C(=N/O)NCC2CC2)c(Oc2ccc(F)cc2)n1	33%
COC(=O)C1CCN(/C(=N\O)c2ccc(C)nc2Oc2cccc3cnccc23)CC1	21%
O/N=C(/c1cccnc1Oc1ccccc1F)N1CCCCC1	23%
O/N=C(/c1ccnc(Oc2ccc(F)c(Cl)c2)c1)N1CC=CCC1	17%
Cc1ccc(Oc2ncccc2/C(=N/O)N2CC(C)CC(C)C2)c2c1CCC2 (configuration not stated)	6%
CCC(CC)N/C(=N\O)c1ccc(Oc2ccc3ccccc3c2)nc1	32%
O/N=C(\Nc1ccccc1)c1cccnc1Oc1ccccc1F	2%
CCOc1ccc(Oc2cc(/C(=N/O)NC3CCc4ccccc43)ccn2)cc1 (configuration not stated)	29%
Cc1ccc(-c2nc(CNC3CCCCCCC3)co2)cc1	71%
Cc1ccccc1-c1nc(CN2CCC(N3CCCCC3)CC2)co1	14%
Clc1ccccc1-c1nc(CN2CCCc3ccccc32)co1	1%
CSc1ccc(Oc2nc(C)ccc2/C(=N/O)N2CCSCC2)cc1C	12%
CC(C)c1ccc(Oc2ncccc2/C(=N/O)NC2CCc3ccccc32)cc1 (configuration not stated)	100%
Cc1ccc(Oc2nc(C)ccc2/C(=N/O)N(C)C2CCCCC2)c(C)c1	18%
O/N=C(\NCCN1CCOCC1)c1ccc(Oc2cc(Cl)ccc2Cl)nc1	34%
Fc1ccc(-c2nc(CNCCN3CCCCC3)co2)cc1	-17%
O/N=C(/c1cccnc1Oc1ccc(F)cc1Cl)N1CCCCCC1	11%
Cc1cc(C)cc(Oc2ccc(/C(=N/O)N3CCN(c4ccccc4)CC3)cn2)c1	9%
CSc1ccc(Oc2nc(C)ccc2/C(=N/O)N(C)Cc2ccco2)cc1C	12%

Compound	% inhibition
CCOc1ccccc1Oc1ncccc1/C(=N\O)NCc1ccncc1	0%
Cc1ccccc1CN/C(=N\O)c1ccnc(Oc2ccc(F)c(Cl)c2)c1	14%
CCC(CC)N/C(=N\O)c1ccc(Oc2cc(Cl)ccc2Cl)nc1	84%
CCOc1ccc(-c2nc(CNC3CCCCCC3)co2)cc1	20%
O/N=C(\NC1CCCC1)c1ccnc(Oc2cc(Cl)ccc2Cl)c1	94%
O/N=C(\NCc1ccccn1)c1ccnc(Oc2cccc(F)c2)c1	-2%
Cc1ccccc1-c1nc(CNCc2ccccc2C(F)(F)F)co1	7%
CCOc1ccccc1-c1nc(CNC(C)c2ccccc2)co1 (configuration not stated)	-8%
Cc1ccc(/C(=N/O)NCc2ccco2)c(Oc2ccc(Cl)cc2-c2ccno2)n1	13%
N/C(=N/O)c1cccnc1Oc1ccc2ccccc2c1	-3%
Oc1ccc(-c2nc(CNCc3ccccc3C(F)(F)F)co2)cc1	18%
CCCCC(CC)CNCc1coc(-c2ccc(C)cc2)n1 (configuration not stated)	10%
COc1ccccc1CN/C(=N\O)c1ccc(C)nc1Oc1cc(Cl)ccc1Cl	100%
CC(C)CN/C(=N\O)c1cccnc1Oc1ccccc1	17%
CCOc1ccccc1-c1nc(CN(C)C2CCCCC2)co1	13%
c1ccc(-c2nc(CNCC3CC3)co2)cc1	28%
COc1cccc(CN/C(=N\O)c2ccnc(Oc3cc(Cl)ccc3Cl)c2)c1	11%
CC1(C)[C@H]2CC[C@@H](CNCc3coc(-c4cccc5ccccc45)n3)[C@@H]1C2	73%
CCCCN(CC)Cc1coc(-c2cccc(OC)c2)n1	-18%
CC1CCC(N/C(=N\O)c2ccc(Oc3ccc(-n4ccnc4)cc3)nc2)CC1 (configuration not stated)	21%
COc1ccc(Oc2ncccc2/C(=N/O)NCC(C)(C)C)cc1	98%
Cc1ccc(/C(=N/O)NC2CCC(C)CC2)c(Oc2ccc3oc4ccccc4c3c2)n1 (configuration not stated)	3%
COc1cccc(Oc2ccc(/C(=N/O)NCC3CCCCC3)cn2)c1	87%
Cc1ccc2cccc(Oc3ccc(/C(=N/O)NC4CCCCC4)cn3)c2n1	99%

Compound	% inhibition
O/N=C(/c1ccc(Oc2cc(Cl)ccc2Cl)nc1)N1CCSCC1	-11%
CCC1CCCCN1Cc1coc(-c2cccc3ccccc23)n1 (configuration not stated)	84%
CCOc1ccccc1-c1nc(CN(C)C(C)c2ccccc2)co1 (configuration not stated)	8% and 1%
Cc1ccc(/C(=N/O)NCc2cc(F)ccc2F)c(Oc2cc(Cl)ccc2Cl)n1	-39%
Cc1cc(C)cc(CN/C(=N\O)c2ccc(C)nc2Oc2ccc(C)cc2C)c1	18%
Cc1ccc(/C(=N/O)NCC2CCCCC2)c(Oc2ccc3ccccc3c2)n1	18%
Cc1ccc(/C(=N/O)NCc2ccccc2F)c(Oc2cc(Cl)ccc2Cl)n1	81%
CCOc1ccc(Oc2cc(/C(N)=N/O)ccn2)cc1	7%
CSc1ccc(Oc2cc(/C(N)=N/O)ccn2)cc1	21%
N/C(=N\O)c1ccc(Oc2ccc(Cl)cc2)nc1	15%
CCOc1ccc(-c2nc(CN(C)c3ccccc3)co2)cc1	-8%
COc1ccccc1CCNCc1coc(-c2cccc3ccccc23)n1	43%
Cc1cc(N/C(=N\O)c2ccc(C)nc2Oc2ccc3oc4ccccc4c3c2)on1	20%
CCCCN(CCCC)CCCNCc1coc(-c2ccc(F)cc2)n1	1%
CCOc1cccc(-c2nc(CNCCN3CCOCC3)co2)c1	-2%
CSc1ccccc1Oc1ncccc1/C(=N/O)N1CCOCC1	8%
CCc1nc(C)cn1Cc1coc(-c2cccc(OC)c2)n1	-9%
COc1ccc(CN/C(=N\O)c2ccc(C)nc2Oc2ccc(F)cc2)cc1	30%
CCOC(=O)C1CCN(Cc2coc(-c3cccc(OC)c3)n2)CC1	37%
FC(F)(F)c1ccc(-c2nc(CN3CCN(c4ncccn4)CC3)co2)cc1	4%
CCOc1ccccc1-c1nc(Cn2ncc3c2CCCC3)co1	12%
